The values below come from paper PMC13541613, “GHT-SELEX demonstrates unexpectedly high intrinsic sequence specificity and complex DNA binding of many human transcription factors”.

ZNF721 DBD2, sequence (Q8TF20 383-911): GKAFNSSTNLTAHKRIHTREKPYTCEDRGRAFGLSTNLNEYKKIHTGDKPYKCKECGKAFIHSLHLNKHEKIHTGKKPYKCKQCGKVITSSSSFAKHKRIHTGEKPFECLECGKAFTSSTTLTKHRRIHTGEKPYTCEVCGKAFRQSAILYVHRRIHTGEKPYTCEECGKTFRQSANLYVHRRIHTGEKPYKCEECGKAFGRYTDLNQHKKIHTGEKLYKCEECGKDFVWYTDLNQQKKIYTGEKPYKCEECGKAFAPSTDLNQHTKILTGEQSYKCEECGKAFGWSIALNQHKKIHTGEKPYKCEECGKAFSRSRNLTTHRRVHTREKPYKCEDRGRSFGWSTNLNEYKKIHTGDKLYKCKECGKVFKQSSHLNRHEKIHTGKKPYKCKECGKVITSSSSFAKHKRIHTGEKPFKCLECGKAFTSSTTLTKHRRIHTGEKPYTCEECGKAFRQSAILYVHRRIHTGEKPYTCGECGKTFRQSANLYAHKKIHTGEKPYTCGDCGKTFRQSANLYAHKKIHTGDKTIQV

This assay deals with ZNF721 DBD2 (Homo sapiens, UniProt Q8TF20-2 395-923). The assay can be described thus: HT-SELEX; 20 mM HEPES pH 7, 140 mM KCl, 5 mM NaCl, 1 mM K2HPO4, 2 mM MgSO4, 100 uM EGTA, ZnSO4, 0.1% Tween20; room temperature, 1 h; high values mean tight binding. Particulars: protein: ivt; tags: eGFP (N-terminal); dsDNA, one strand shown. The method in brief:
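The binding signal is a relative k-mer count in selected reads, and higher values mean tighter binding. To obtain these reads, bead-bound tagged transcription factor (full-length or DNA-binding-domain fragment, produced in HEK293 lysate or cell-free extract) was mixed with a randomized 40-base DNA library for 1 h at room temperature in low-stringency HEPES/KCl buffer with Tween20. Bound DNA was recovered by washing and heat elution, PCR-amplified through successive cycles and sequenced on Illumina (~3 million 60 bp reads per sample).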
For CCCACCCGAC, the binding signal is 0.00479 relative 10-mer count.
Turning to AAAGCAGCCC, the binding signal worked out at 0.133 relative 10-mer count.
The result for CCACCCCACA reads 0.00791 relative 10-mer count; that for CCCCACCCCG, 0.00384 relative 10-mer count; that for CCGCCACCCC, 0.0018 relative 10-mer count.
Take CCACCGTCCC: the binding signal came to 0.00467 relative 10-mer count.
With CCCCCCCTCC the figure was 0.00336 relative 10-mer count.
With CCTCCCCGCC the figure was 0.00923 relative 10-mer count.
The result for CACCGTCCCC reads 0.00252 relative 10-mer count; that for CAGCATACCC, 0.909 relative 10-mer count.
As for CACCCCCCCG, the binding signal worked out at 0.003 relative 10-mer count.
Turning to CCACTCCCCC, the binding signal was 0.00144 relative 10-mer count.
ACCCACCCCT gave a binding signal of 0.00324 relative 10-mer count.
With CCACCACCCC the figure was 0.00419 relative 10-mer count; with AAAGGCATAC, 0.123 relative 10-mer count; with AAAAGCGTAC, 0.0176 relative 10-mer count.
With AAAAGGCATA the figure was 0.116 relative 10-mer count; with CCCCCCCCCA, 0.00312 relative 10-mer count; with AGGAAAAAAG, 0.0182 relative 10-mer count.
As to CCCCCACTCC, the binding signal turned out to be 0.00288 relative 10-mer count.
The result for GTGGGGTGGA reads 0.00539 relative 10-mer count; that for CGTCCCCCAC, 0.00407 relative 10-mer count; that for ATAGCTTCAT, 0.00288 relative 10-mer count.
As for CCACCCCCCC, the binding signal turned out to be 0.00336 relative 10-mer count.
With AAAAAAGCTG the figure was 0.00707 relative 10-mer count; with GCCCCCCGCC, 0.003 relative 10-mer count.
Regarding AAACAGCGTA, the binding signal was 0.468 relative 10-mer count.
With ACACCCCACC the figure was 0.00204 relative 10-mer count; with AGCTTTTTTC, 0.00467 relative 10-mer count.
The result for AAAACAAGCA reads 0.0831 relative 10-mer count; that for AGGTGGGGTG, 0.00288 relative 10-mer count.
With CACCACACCC the figure was 0.00336 relative 10-mer count.
The sequence GGGTGGGGCA yielded a binding signal of 0.00216 relative 10-mer count.
The result for CCCACACCCA reads 0.00455 relative 10-mer count; that for CCACCCGCCA, 0.00491 relative 10-mer count; that for CCCCTCCTCC, 0.00515 relative 10-mer count.
As for AACAAAAAAG, the binding signal is 0.0439 relative 10-mer count.
The result for GCCCCCACCC reads 0.00407 relative 10-mer count.
With CGCCTCCCCC the figure was 0.00336 relative 10-mer count; with AGGGGGAGGG, 0.00515 relative 10-mer count.
